# Most compounds without a hit are left out; they make up all but 28% or so of the library.
# CYP2C9 inh – blockers of cytochrome P450 2C9 activity – biochemical, luminescence, ADME assay, primary screen; CYP2C9 Supersomes, luciferin-H conversion; inhibition, % at 5 µM; 20% of 96,000 active; AID 777, 2007;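 active = blocking of liver enzyme CYP2C9 beyond about 50% at 5 µM, limit read from the data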
# CYP2C19 act – human CYP2C19 activators, primary screen, biochemical, luminescence | Cytochrome P450 2C19 (Homo sapiens), P33261 | recombinant CYP2C19, luciferin-H EGE luminescence; active compounds read high; 0 = fully inhibited enzyme, 1 = untreated enzyme | activation factor at 5 µM | 96,000 tested, under 10 active;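 active = activation factor of at least 2 at 5 µM in the primary screen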;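 note: 0 = wells with 2.5 mM tranylcypromine and 1 = vehicle-only wells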
# PTK2B oligo ant – antagonists of Pyk2 self-association, primary screen, Q293 cells, FERM NanoBiT luminescence, HTS; AID 1347419, 2020; 0.83% of 99,000 active; active compounds read low; z-score (the deposit names both 25 µM and 10 µM);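 active = Z-score of -3 or lower, scaled per plate to the spread of control and sample wells; inactive = z-score above -3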;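 note: negative z-score means lost luminescence so less FERM oligomerization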
# Target sequence (Q14289 whole entry, looked up): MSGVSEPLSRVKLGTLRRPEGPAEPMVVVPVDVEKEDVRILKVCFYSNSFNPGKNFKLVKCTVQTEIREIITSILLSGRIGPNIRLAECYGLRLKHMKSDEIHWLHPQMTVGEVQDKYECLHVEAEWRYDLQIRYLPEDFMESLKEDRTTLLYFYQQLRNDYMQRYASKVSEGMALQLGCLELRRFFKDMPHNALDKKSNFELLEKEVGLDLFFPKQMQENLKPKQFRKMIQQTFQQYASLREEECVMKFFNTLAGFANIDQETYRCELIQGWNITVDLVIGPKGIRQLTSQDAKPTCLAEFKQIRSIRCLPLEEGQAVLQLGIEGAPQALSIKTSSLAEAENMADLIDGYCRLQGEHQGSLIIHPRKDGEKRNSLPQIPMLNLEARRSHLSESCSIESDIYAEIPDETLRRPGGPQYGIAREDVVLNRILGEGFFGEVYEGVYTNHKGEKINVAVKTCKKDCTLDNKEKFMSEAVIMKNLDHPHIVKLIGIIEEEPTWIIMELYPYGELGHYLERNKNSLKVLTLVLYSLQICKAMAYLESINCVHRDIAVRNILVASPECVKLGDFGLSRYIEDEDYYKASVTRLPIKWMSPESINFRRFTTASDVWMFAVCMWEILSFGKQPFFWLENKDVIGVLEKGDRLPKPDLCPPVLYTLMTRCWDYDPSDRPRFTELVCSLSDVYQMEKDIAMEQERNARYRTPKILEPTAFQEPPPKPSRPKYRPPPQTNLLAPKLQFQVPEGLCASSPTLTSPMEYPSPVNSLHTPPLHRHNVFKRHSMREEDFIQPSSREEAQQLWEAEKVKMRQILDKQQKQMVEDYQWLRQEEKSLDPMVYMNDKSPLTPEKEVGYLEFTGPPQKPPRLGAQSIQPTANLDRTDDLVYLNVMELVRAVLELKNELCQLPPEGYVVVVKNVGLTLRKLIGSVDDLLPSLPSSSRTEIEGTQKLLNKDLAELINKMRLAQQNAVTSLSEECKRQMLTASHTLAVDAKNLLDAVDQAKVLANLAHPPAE
# CYP2C9 activ – human CYP2C9 activators, primary screen, biochemical, luminescence. Cytochrome P450 2C9 (Homo sapiens), P11712. recombinant CYP2C9, luciferin-H conversion; active compounds read high; factor 1 = untreated enzyme, 0 = blocked. activation factor at 5 µM. AID 1024, 2008. 1.4% of 96,000 active;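 active = activation factor of 2 or more for CYP2C9 at a 5 µM dose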;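 note: 0 = sulfaphenazole-blocked wells and 1 = vehicle-only wells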
# CYP2C19 inhib – blockers of cytochrome P450 2C19 activity – biochemical, luminescence, ADME assay, primary screen; P33261; inhibition, % at 5 µM; 21% of 96,000 active; AID 778, 2007; CYP2C19 Supersomes, luciferin-H EGE luminescence, 30 min;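 active = CYP2C19 inhibition above a set limit at 5 µM in the primary screen, cut at about 50% in these data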;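 note: plate controls were negative control wells for no effect and 2.5 mM tranylcypromine positive control for full effect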
# * hit, by the source's call; . = no result given.
SMILES,CYP2C9 inh,CYP2C19 act,PTK2B oligo ant,CYP2C9 activ,CYP2C19 inhib
Cc1[nH]nc(N2CCCCCC2)c1[N+](=O)[O-],21.6,0.5,0.11,0.8,48.0
CCCC/C(O)=C1\C(=O)CC(C)(C)CC1=Nc1ccc(OC)cc1,43.8,0.4,-0.28,0.6,56.6*
COc1ccc(CCN2C(=O)c3[nH]nc(-c4ccccc4O)c3C2c2cccc(O)c2)cc1OC (stereo not drawn),98.1*,0.1,-3.78*,0,92.8*
CC1=N/C(=C\c2ccc([N+](=O)[O-])cc2)C(=O)N1c1ccc(Br)c(C)c1,30.4,0.8,-1.63,0.7,18.1
Cc1ccc2c(c1)CCCN2C(=O)c1ccc2c(c1)OCO2,40.0,0.1,-0.63,0.6,89.9*
Cc1cccc(-n2c(SCC(=O)NC3CCCC3)nnc2-c2ccoc2C)c1,.,.,-0.84,.,.
Cn1c(SCc2nc3ccccc3c(=O)[nH]2)nnc1-c1ccco1,-3.9,0.5,0.91,1,50.6*
O=C(NCc1cccnc1)c1ccc(COc2ccccc2Br)o1,60.9*,0.2,1.43,0.4,79.4*
COc1ccc2cc(CN(Cc3ccco3)Cc3nnnn3C3CCCCC3)c(=O)[nH]c2c1,87.2*,0.2,1.41,0.1,84.0*
CCOc1ccc(NC(=O)Cn2nnc(C(=O)NCc3ccccc3OC)c2N)cc1,-113.1,0.9,0.09,2.1*,12.2
Cc1cccc(N2CC(O)=C(c3nc4ccccc4n3C)C2=N)c1,-5.5,0.9,2.8,1.1,10.2
CCNC(=O)CCS(=O)(=O)c1ccc2ccccc2c1,.,.,0.98,.,.
[O-][n+]1onc2c3cc(-c4ccccc4)nnc3ccc21,19.4,0.9,-0.29,0.8,10.7
CCCN(CCC)S(=O)(=O)c1ccc(C(=O)N2CCCc3ccccc32)cc1,85.8*,0.8,-2.54,0.1,20.7
COc1ccc(-c2nnn(Cc3nc(N)nc(N4CCOCC4)n3)n2)cc1OC,14.3,0.9,-1.12,0.9,14.0
CCSc1nnc(CCNC(=O)OC(C)(C)C)o1,12.3,1.1,0.48,0.9,-11.4
Cc1c(C(=O)Nc2nccs2)sc2nc(-c3cccs3)cc(C(F)(F)F)c12,38.2,0.9,-1.26,0.6,12.6
CC1=C(C#N)C(Nc2ccc(Cl)cn2)(C(F)(F)F)C(=O)N1 (stereo not drawn),20.8,0.2,-1.87,0.8,82.9*
COc1ccc(NC(=O)CSc2nnc(-c3cccs3)n2-c2ccccc2)cc1,-7.6,1,-0.42,1.1,-3.1
CCOC(=O)c1c(NC(=O)CSc2nnc(-c3ccncc3)n2Cc2ccco2)sc(C)c1C,86.6*,0.2,-2.76,0.1,83.5*
Brc1ccccc1-c1nnc2sc(-c3ccc4c(c3)OCCO4)nn12,96.5*,0.3,-0.06,0,74.4*
CCOC(=O)C1=C(CSc2n[nH]c(N)n2)NC(=O)NC1C (stereo not drawn),9.8,1,0.1,0.9,4.3
Brc1cccc(CN2CCCCCCC2)c1,-13.4,0.2,0.01,1.1,77.2*
CCCCCCCC(=O)Nc1ccc(C(=O)N/N=C/c2cccc([N+](=O)[O-])c2)cc1,12.1,1,-0.86,0.9,-4.9
CC(C)Oc1cccc(C(=O)NC(=S)N2CCN(c3ccc(C(F)(F)F)cc3[N+](=O)[O-])CC2)c1,62.5*,0.7,-1.55,0.4,32.1
SMILES,CYP2C9 inh,CYP2C19 act,PTK2B oligo ant,CYP2C9 activ,CYP2C19 inhib
Cc1ccc(S(=O)(=O)c2c(COC(=O)c3ccc(Cl)cc3)c(-c3ccccc3)nn2C)cc1,51.9*,0.3,-0.65,0.5,66.9*
O=C(NCc1ccco1)c1ccccc1NC(=O)C1CC(=O)N(c2ccc(Cl)cc2)C1 (stereo not drawn),68.2*,0.5,0.45,0.3,53.4*
CCOc1ccc(S(=O)(=O)Nc2ccccc2C(=O)Nc2ccccc2N2CCOCC2)cc1,68.9*,0.2,-3.13*,0.3,84.5*
O=C(NCC1CCCO1)C1CCN(S(=O)(=O)c2cccc3cccnc23)CC1 (stereo not drawn),-61.6,1,.,1.6,-3.9
CCOC(=O)c1sc(-c2ccc(OC)cc2)cc1N,68.4*,0.3,0.94,0.3,65.4*
CCCc1ccc(OCc2ccc(C(=O)OC)o2)c(OC)c1,40.7,0.6,-0.77,0.6,35.8
CCCOc1ccc2c3c(c(=O)oc2c1)CCCC3,33.2,0.4,0.43,0.7,58.7*
Cc1ccc2c(c1)N(CC(=O)Nc1ccc3c(c1)OCCO3)C(=O)CO2,17.2,0.8,-0.42,0.8,20.9
CCC1C(O)=C(c2ccccn2)C(=N)N1c1ccccc1 (stereo not drawn),6.2,0.7,-0.69,0.9,32.0
CNc1nc(C)c(C(=O)OCc2ccccc2)s1,53.5*,0.2,-1.44,0.5,84.8*
CC1(C)CC(=O)c2cc(OCC(=O)NCCCN3CCN(c4ccc(F)cc4)CC3)ccc2O1,14.1,0.9,-0.2,0.9,8.1

# Screening data (PubChem BioAssay)
